Out of some 360,000 compounds screened, about 6,000 (1.7%) were called active. About 8% were inconclusive and are not listed. The sample holds actives, similar compounds and a random draw of the others, so the mix is not that of the screen. Unmarked numbers belong to inactive results. The call rests on the fitted dose curve; in most records, active means well fitted cell-killing curve with a large enough effect; inconclusive means small, poorly fitted or top-dose-only effect, or effect the other way; inactive means flat fitted curve, though single readings scatter.
Assay: qHTS for induction of synthetic lethality in tumor cells producing 2HG: qHTS for the HT-1080-NT fibrosarcoma cell line;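 further: NT is the 2HG producing partner of a matched IDH1 knockdown line; nearly all actives have a fitted effect of over 55% in size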;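 on activity, negative = less viability: 0% = DMSO-treated cells and -100% = media-only wells without cells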
Settings: HT-1080-NT fibrosarcoma viability, CellTiter-Glo ATP luminescence, 48 h; series mostly up to 46.1 µM; activity, negative = less viability: at the top concentration
Summary of the method: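 HT-1080-NT fibrosarcoma cells (2HG-overproducing), 750 cells/well in RPMI with 5% FBS, dosed after 2 h and incubated 48 h at 37C. CellTiter-Glo luminescence normalized to DMSO and no-cell wells; concentration-response curves fitted and classed.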
Potency means the concentration at half of the fitted maximal effect.

In order of rising “activity, negative = less viability” value:
1. COc1ccc(CN2C[C@H]3CON(C)[C@H]3C[C@H]2c2ccc(-c3cccc(F)c3)cc2)cc1  -27.7%
2. O=C(Nc1ccc(Cl)cc1)N1CCc2[nH]c3ccccc3c2C1  -22.4%
3. COc1ccc(CCCc2nnc(SCc3nc4ccccc4c(=O)[nH]3)n2C)cc1  -18%
4. COc1ccc(C2=Nc3ccccc3NC(=O)C2N(C(=O)c2cc3ccccc3[nH]2)c2ccccc2)cc1 (stereo not given)  -15.6%
5. Cc1sc2ncnc(SCC(=O)NC3CCS(=O)(=O)C3)c2c1C (stereo not given)  -12.9%
6. N#CCSc1ccccc1NC(=O)CN1C(=O)NC(CCc2ccccc2)C1=O (stereo not given)  -11.4%
7. Cc1cccc(-c2cnc(C(O)c3ccc4ccccc4c3)[nH]2)c1 (stereo not given)  -10.5%
8. COC(=O)[C@]12CCCCC=C1N(CCC1=CCCCC1)C(=O)[C@H](CC(=O)N1CCSCC1)C2  -10.5%
9. COc1ccc(CNC(=O)C2CC(c3ccc(C(F)(F)F)cc3)=NO2)cc1 (stereo not given)  -10.4%
10. CCc1oc(-c2ccc(OC)cc2)c(C(=O)OCCCCCO)c1C(C)OCCO (stereo not given)  -8.86%
11. CN(C)CCNC(=O)Nc1cccc(Cl)c1Cl  -8.51%
12. CN(c1ccccc1)S(=O)(=O)c1ccc(Cl)c(C(=O)NCCc2c[nH]c3ccccc23)c1  -7.85%
13. O=C(NCCc1ccccc1)c1cccc(NC(=O)c2ccccc2)c1  -7.31%
14. CN(C)c1ccc(C2N(C)C(=O)c3ccccc3N2C)cc1 (stereo not given)  -5.29%
15. CN1CN(C)c2ccc([N+](=O)[O-])c3cccc1c23  -4.95%
16. CC1CN(C(=O)c2cccc(NS(=O)(=O)c3ccc(Br)cc3)c2)CC(C)O1 (stereo not given)  -3.46%
17. O=C(Nc1ccc2c(c1)OCCO2)C(C1CC1)N1CCC(Cc2ccccc2)CC1 (stereo not given)  -1.64%
18. Cc1ccc(CN(C)C[C@@H]2OCc3cnnn3CCCC(=O)N([C@@H](C)CO)C[C@H]2C)cc1  -0.921%
19. COC(=O)C[C@H]1C[C@@H]2c3cc(N(C)C)ccc3O[C@@H]2[C@H](CO)O1  -0.17%
20. CCOc1cccc(=O)c2c(C)n(CC3CCCO3)c(C)c12 (stereo not given)  -0.086%
21. CCCC(=O)N1CCC1(C)C(=O)NCc1ccc(SC)cc1 (stereo not given)  0.58%
22. O=C(NCCS(=O)(=O)N1CCN(c2ccccc2)CC1)c1cc(=O)c2ccccc2o1  0.636%
23. CC1(C(=O)NS(=O)(=O)c2cccs2)CCN1C(=O)Cc1ccc(-c2ccccc2)cc1 (stereo not given)  0.809%
24. CCn1c(COc2c(C)cccc2C)nnc1SCc1nc2ccccc2c(=O)[nH]1  0.882%
25. O=C(OCc1cn([C@@H]2C[C@H](c3ccc(Cl)cc3)N(Cc3cccs3)C[C@H]2O)nn1)c1ccccc1  1.48%
26. CC(C)[C@H](NC(=O)c1ccccc1F)C(=O)Nc1cccc(S(=O)(=O)N2CCOCC2)c1  1.57%
27. COc1ccc(S(=O)(=O)N2CCC(C(=O)NCc3ccco3)CC2)cc1C  1.61%
28. COc1ccc([C@H]2CC(=O)C[C@@H](CCn3cc(CC4CCCC4)nn3)O2)cc1  2.3%
29. CCCCCc1c(C)nc(N2CCN(Cc3ccc4c(c3)OCO4)CC2)[nH]c1=O  2.77%
30. COc1ccc(OC)c(NC(=O)C2(C)CCN2C(=O)Cc2ccccc2)c1 (stereo not given)  3%
31. COc1cccc(-c2cc3nc(NCCOc4ccccc4Cl)n(C)c(=O)c3s2)c1  3.07%
32. O=C(c1cc2cc(F)ccc2[nH]1)N1CCN(c2ccc(F)cc2)CC1  3.63%
33. Cc1c(C(=O)NCc2ccc(C#N)cc2)sc(=O)n1Cc1ccc(C(=O)N(C)C)cc1  5.36%
34. O=Cc1cn(CCOc2ccc(F)cc2)c2ccccc12  5.53%
35. COc1ccc(S(=O)(=O)N[C@@H]2C=C[C@@H](CC(=O)N3CCc4ccccc4C3)O[C@@H]2CO)cc1  5.92%
36. Cc1ccc(S(=O)(=O)N2CCC(=O)N([C@H](COCc3ccccc3)C(C)C)CC2)cc1  9.52%
37. CCCc1nc2ccccc2n1C(C)C(=O)NC(C)(C)C (stereo not given)  10.5%
38. CC1(Oc2ccc(Cl)cc2)CCN(Cc2csc3ccccc23)C1 (stereo not given)  10.5%
39. CCOc1ccc(CCN2C(=O)C(=O)N([C@@H](CC(C)C)CN3CCC[C@H]3CN3C(=O)C(=O)NC[C@@H]3Cc3ccccc3)C[C@@H]2CC(C)C)cc1  11.6%
40. CCc1nc2ccc(C(=O)N(C)CCN(C)C)cn2c1N(CC)CCOC  15.1%
41. O=c1[nH]c(N2CCN(Cc3ccc4c(c3)OCO4)CC2)nc2c1CCCC2  15.1%
42. CCCCC(O)C1=C[N+](=O)CC=C1 (stereo not given)  16%
43. C[C@H]1COc2cc(N3CCSCC3)ccc2S(=O)(=O)N1  17.1%
44. C[C@@H]1CN([C@@H](C)CO)C(=O)CCCn2nncc2CO[C@H]1CN(C)Cc1ccc(C(F)(F)F)cc1  17.2%
45. CN(C)CCCOc1ccc(-c2ccc3nccn3c2)cn1  17.2%
46. O=C(CSCc1ccccc1)Nc1ccccc1  19.4%
47. CCc1nc2ccc(C(=O)Nc3ccc(OC)c(OC)c3)cn2c1N(C)C(=O)c1cccc(OC)c1  21.7%
48. CC1(C(=O)NS(=O)(=O)c2cccc(F)c2)CCN1C(=O)Cc1cc(F)ccc1F (stereo not given)  27.2%

In the case of COc1cc(SC#N)ccc1N=Cc1c(C)[nH]n(-c2ccc(C)cc2)c1=O, the Potency is reported as 25.9 µM (active).
In the case of CCc1nc2ccc(C(=O)Nc3cccc(OC)c3)cn2c1N(CCC(C)C)CCN(C)C, the Potency is reported as 18.4 µM (active).
With Fc1ccc2[nH]c3c(N4CCN(Cc5ccc6c(c5)OCO6)CC4)ncnc3c2c1 the Potency was 23.1 µM (active).
In the case of CN(C)CCNC(=O)c1ccc(Cl)c2cc3ccccc3nc12, the Potency is reported as 20.6 µM (active).
In the case of COc1ccc(C2=NOC(C(=O)NCc3ccco3)C2)cc1OC (stereo not given), the Potency is reported as 6.31 µM (active).
In the case of O=C1c2cccc3c([N+](=O)[O-])ccc(c23)C(=O)N1CC1CCCO1 (stereo not given), the Potency is reported as 23.1 µM (active).
In the case of COc1ccc(C)cc1-n1nnnc1SCc1nc2ccccc2c(=O)[nH]1, the Potency is reported as 14.6 µM (active).
With CC[C@]1(O)C[C@@H]2CN(CCc3c([nH]c4ccccc34)[C@@](C(=O)OC)(c3cc4c(cc3OC)N(C)[C@H]3[C@@](O)(C(=O)OC)[C@H](OC(C)=O)[C@]5(CC)C=CCN6CC[C@]43[C@@H]65)C2)C1 the Potency was 0.082 µM (active).
For O=C(CCCN1CCc2[nH]c3ccc(F)cc3c2C1)c1ccc(F)cc1, the Potency was 18.4 µM (active).
In the case of C=C1C(=O)OC2C1CCC(C)=CCCC1(C)OC21 (stereo not given), the Potency is reported as 16.4 µM (active).
For CN(C)c1ccc(Nc2c3c4c(cccc4n(C)c2=O)C(=O)c2ccccc2-3)cc1, the Potency was 5.8 µM (active).
In the case of O=C(CCl)Nc1cccc(CP(=O)(c2ccccc2)c2ccccc2)c1, the Potency is reported as 4.11 µM (active).

Source: PubChem BioAssay AID686970 (National Center for Advancing Translational Sciences (NCATS), 2013)
